In all, about 220,000 compounds went through this assay and about 530 (0.24%) were called active. No stated cut-off is given here; in the data, active means inhibition above about 13%; inconclusive means no clear call, values can overlap the other calls; inactive means below that. Shown is part of a subset that was picked to be rich in actives. Potency and affinity values are given separately.

In this assay the target is Bifunctional protein GlmU (Mycobacterium tuberculosis (strain ATCC 25618 / H37Rv)) (UniProt P9WMN3). The assay is described as follows: inhibition of mycobacterial GlmU enzyme – biochemical, glucosamine-1-phosphate acetyltransferase (AID 1376).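 Further: 0% = complete reaction with vehicle and 100% = reaction without substrate.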 As to conditions: M. tuberculosis GlmU acetyltransferase enzyme assay; active compounds read high;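 tested at 30 µM in the primary screen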.
Chain of Bifunctional protein GlmU (Mycobacterium tuberculosis (strain ATCC 25618 / H37Rv)) (P9WMN3 whole entry, looked up): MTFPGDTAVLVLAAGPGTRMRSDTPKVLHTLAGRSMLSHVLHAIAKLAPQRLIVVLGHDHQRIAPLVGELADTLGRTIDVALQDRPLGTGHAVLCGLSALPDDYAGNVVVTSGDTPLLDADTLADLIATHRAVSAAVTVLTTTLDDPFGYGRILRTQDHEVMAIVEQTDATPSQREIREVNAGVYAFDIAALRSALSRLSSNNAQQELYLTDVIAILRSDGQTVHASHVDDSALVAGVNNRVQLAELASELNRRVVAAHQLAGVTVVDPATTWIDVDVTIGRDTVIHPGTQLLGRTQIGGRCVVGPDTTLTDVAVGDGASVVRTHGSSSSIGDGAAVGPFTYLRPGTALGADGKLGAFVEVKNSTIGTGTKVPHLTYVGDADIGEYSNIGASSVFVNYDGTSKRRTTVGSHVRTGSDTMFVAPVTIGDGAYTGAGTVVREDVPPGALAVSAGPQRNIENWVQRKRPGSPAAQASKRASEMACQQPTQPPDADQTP
In the case of `O=C(NCC1CCCO1)c1nc2c(nnn2Cc2ccccc2Cl)c(=O)[nH]1` (stereo not drawn), the inhibition (usually the drop in the measured response relative to a control, in per cent) is -1.69% (inactive).

For `O=C1N/C(=C/c2cccn2-c2ccccc2)C(=O)N1Cc1ccc(F)cc1`, the inhibition is 1.54% (inactive).

On to `Cc1ccnc(NC(=O)c2ccc3c(c2)S(=O)(=O)c2ccccc2C3=O)c1`, for which the inhibition is 1.48% (inactive).

As for `CCOC(=O)Cc1c(C)[nH]n(-c2ccccc2)c1=O`, the inhibition was 0.6% (inactive).

Take `Cc1nnc(SCC(=O)Nc2ccc(-c3nc4ccccc4s3)cc2)s1`: the inhibition was 6.16% (inactive).

As for `COc1ccc(OCC(O)Cn2c(Br)nc3c2c(=O)[nH]c(=O)n3C)cc1` (stereo not drawn), the inhibition was -0.99% (inactive).

For the molecule `CCOc1ccccc1NC=C1C(=O)OC2(CCCCC2)OC1=O`, the inhibition was -1.31% (inactive).

Consider `Cc1cccc(C)c1-n1cccc1/C=C1\SC(=S)N(c2cccc(C(=O)O)c2)C1=O`, for which the inhibition was -2.25% (inactive).

With `CCN(CC)c1ccc(/C=C2/C(=O)NC(=O)N(Cc3ccco3)C2=O)cc1`, the inhibition was -0.51% (inactive).

Take `O=C1CC(=O)N(c2cccc(F)c2)N1`: the inhibition was 8.59% (inactive).

In the case of `COc1ccc(NC(=O)/C(Cl)=C(/Cl)S(=O)Cc2ccc(C)cc2)cn1` (stereo not drawn), the inhibition was 7.38% (inactive).

On to `CCn1c2ccccc2c2cc(/C=N/n3c(-c4cc(C)[nH]n4)n[nH]c3=S)ccc21`, for which the inhibition was 2.92% (inactive).

As to `CSc1ccc(C(=O)C2CCCN(Cc3cnc(SC)nc3)C2)cc1` (stereo not drawn), the inhibition is -1.56% (inactive).

For `Cc1cccc(NNC(N)=S)c1C`, the inhibition was 1.37% (inactive).

On to `Cc1ccccc1NC(=O)CS(=O)(=O)c1cn(CC(=O)N2CCOCC2)c2ccccc12`, for which the inhibition was -2.25% (inactive).

Regarding `O=C(/C=C/c1ccco1)c1ccc(NC(=O)C23CC4CC(CC(C4)C2)C3)cc1`, the inhibition was -0.76% (inactive).

For the molecule `Cn1c(=O)c([N+](=O)[O-])c(NCc2ccc3c(c2)OCO3)c2ccccc21`, the inhibition is 0.57% (inactive).

In the case of `CSC1=NCCN1C(=O)c1c(-c2ccccc2Cl)noc1C`, the inhibition is -1.36% (inactive).

Take `O=c1/c(=C\c2ccc(O)cc2)sc2nc(-c3ccccc3)c(-c3ccccc3)n12`: the inhibition was -5.24% (inactive).

As to `N#Cc1nc(Cc2cccc3ccccc23)oc1N1CCC(C(N)=O)CC1`, the inhibition is 1.98% (inactive).

With `CCN(CC)CCN(Cc1cc2ccc(C)cc2[nH]c1=O)C(=O)NC1CCCCC1`, the inhibition was 14.2% (active).

Regarding `COCc1cc(C)nc(SCC(=O)Nc2cccc3cccnc23)c1C#N`, the inhibition was 15.1% (active).

Take `OCCN1CCN(C(c2cccs2)c2ccc3cccnc3c2O)CC1` (stereo not drawn): the inhibition is 17.8% (active).

Take `COc1ccc(/C=C2\SC(=S)N(C(Cc3ccccc3)C(=O)O)C2=O)cc1` (stereo not drawn): the inhibition is 1.51% (inactive).

For the molecule `O=C(O)Cn1cc(/C=c2/sc3nc4ccccc4n3c2=O)c2ccccc21`, the inhibition is -3.15% (inactive).

`C=C(C)CNC(=S)N/N=C/c1ccc([N+](=O)[O-])cc1`: the inhibition was 3.43% (inactive).

For `O=C(O)C1CCCCC1C(=O)Nc1ccccc1Cl` (stereo not drawn), the inhibition was -0.88% (inactive).

`COc1ccc(/C=C2\CCc3c2nc2ccccc2c3C(=O)O)cc1OC`: the inhibition was -1.01% (inactive).

As for `COC(=O)CC1C(=O)NCCN1C(=O)CSc1nnnn1-c1ccc(OC)cc1` (stereo not drawn), the inhibition is -2.52% (inactive).

Take `COC(=O)C1C(=O)c2c(C)noc2CC1(C)C` (stereo not drawn): the inhibition is 7.63% (inactive).

As to `O=C1NC(=O)N(c2ccccc2)C(=O)/C1=C/c1ccoc1`, the inhibition is -0.64% (inactive).

For `CCOC(=O)c1cnc(-n2nc(C)cc2C)nc1Oc1ccccc1F`, the inhibition is -3.61% (inactive).

As for `COc1cc(/C=C2/C(=N)N3C(c4ccccc4)=CSC3=NC2=O)ccc1OCC(=O)O`, the inhibition is 14.6% (active).

In the case of `Cc1[nH]ccc(=O)c1OCc1c(Cl)cccc1Cl`, the inhibition is -3.63% (inactive).

Regarding `CCOC(=O)C1(C)C=C(Nc2ccc(O)cc2)C(=O)N1c1ccc(O)cc1` (stereo not drawn), the inhibition was 9.21% (inactive).

Take `COc1ccc(Cc2c(O)nc[nH]c2=O)cc1`: the inhibition is 22.8% (active).

With `CN(C)/C=C(\C#N)C(=O)Nc1ccc(O)cc1F`, the inhibition is -2.68% (inactive).

Turning to `O=C(Cn1nc(-c2ccccc2)ccc1=O)N1CCC2(CC1)OCCO2`, the inhibition was -1.66% (inactive).

In the case of `CC(C)CNC(=O)C1Nc2ccccc2C2C=CCC12` (stereo not drawn), the inhibition was 0.47% (inactive).

Turning to `Cc1ccc2c(c1)sc1nc(=O)n(-c3ccc(Cl)cc3)c(=O)n12`, the inhibition was 2.07% (inactive).

For `COc1ccc(C(=O)Cn2c(=N)n(C)c3ccccc32)cc1`, the inhibition was -4.4% (inactive).

Turning to `COc1ccc(/C=C2\SC(=O)N(CC(=O)NNC(=O)c3ccccc3O)C2=O)cc1`, the inhibition was 6.62% (inactive).

As to `COc1ccccc1N1CCN(C(=O)/C=C/c2c(Cl)nc3ccccn23)CC1`, the inhibition is 1.7% (inactive).

As to `CCN(CC)c1ccc(/C=N/N2CCN(Cc3ccccc3Cl)CC2)c(O)c1`, the inhibition is 14.1% (active).

Take `Cc1cc(C)n(-c2nc(C)nc(N)n2)n1`: the inhibition was -5.19% (inactive).

As for `Cc1ccccc1C(=O)NNC(=S)NC(=O)c1cccnc1`, the inhibition was 4.43% (inactive).

Take `Cc1ccc(C(=O)NC(=S)NNC(=O)CC#N)cc1`: the inhibition was -2.12% (inactive).

`COc1ccc(C(CNC(=O)COc2ccccc2-c2ccccc2)N2CCOCC2)cc1` (stereo not drawn): the inhibition is -8.37% (inactive).

Turning to `O=C1CCCC(O)=C1N=Nc1ccc(Cl)c(Cl)c1`, the inhibition was 0.41% (inactive).

`CCc1ccccc1NC(=O)c1cccc(NC(=O)/C=C/c2ccco2)c1`: the inhibition is -2.87% (inactive).

Turning to `Cc1ccc(NC(=O)CN2C(=O)S/C(=C\c3cccn3-c3cccc(C(=O)O)c3)C2=O)cc1C`, the inhibition was 6.74% (inactive).

Regarding `Nc1nc2ccccc2cc1S(=O)(=O)c1ccccc1`, the inhibition was -5.35% (inactive).

Take `CCc1cc2c(SCC(=O)C(C#N)=C3N(C)c4ccccc4N3C)ncnc2s1`: the inhibition was 15% (active).

In the case of `CCn1c2ccccc2c2cc(NC(=O)CSc3nnc(-c4cccc(OC)c4)n3N)ccc21`, the inhibition was 14.2% (active).

As to `CCC(=O)OCCNc1cc(Sc2nc3ccccc3[nH]2)c2nonc2c1[N+](=O)[O-]`, the inhibition is 10.6% (inactive).

In the case of `COc1cc(/C=C2/CC/C(=C/c3ccc(O)c(OC)c3)C2=O)ccc1O`, the inhibition was -0.98% (inactive).

For the molecule `O=C(COC(=O)c1ccc(S(=O)(=O)N2CCCC2)cc1)Nc1ccc(N2CCOCC2)cc1`, the inhibition was -1.26% (inactive).

As for `Cc1ccc(Oc2ccc(OCC(=O)OC3CCS(=O)(=O)C3)cc2)cc1` (stereo not drawn), the inhibition was -1.4% (inactive).

With `CSC1=NSC2=NC(=O)/C(=C/c3coc4ccccc4c3=O)C(=N)N12`, the inhibition is 8.95% (inactive).

Consider `O=C(O)[C@@H](O)[C@H](O)C(=O)O`, for which the inhibition was 2.76% (inactive).

In the case of `S=c1nc(C2CCCCC2)[nH][nH]1`, the inhibition is 14% (active).

Consider `CC1(C)CC(=O)C2=C(C1)N(CCN1CCOCC1)C1=C(C(=O)CC(C)(C)C1)C2c1ccc(Cl)c([N+](=O)[O-])c1`, for which the inhibition was 4.94% (inactive).

For `CC(=O)c1ccc(NC(=O)c2ccc3nc(-c4ccco4)c(-c4ccco4)nc3c2)cc1`, the inhibition is 14.4% (active).

As for `O=C(CCCN1C(=O)/C(=C/c2ccco2)SC1=S)Nc1cccc(C(=O)O)c1`, the inhibition is 8.84% (inactive).

On to `O=C(CN1CCN(Cc2ccccc2Cl)CC1)N/N=C/c1ccco1`, for which the inhibition is 2.34% (inactive).

As to `Cn1c2ccccc2c2cc(C(=O)N3CCN(CCO)CC3)sc21`, the inhibition is 12.8% (active).

`Cc1sc2nc(C3CCCCC3)nc(SCC(=O)N3CC(=O)Nc4ccccc43)c2c1C`: the inhibition is -0.32% (inactive).

Turning to `O=C(Nc1ccc(-c2nc3ccccc3[nH]2)cc1)c1ccc(N2C(=O)CCC2=O)cc1`, the inhibition is -0.75% (inactive).

Source of the values: PubChem BioAssay AID1376 (SRMLSC, 2008).
